{"source": "PubChem BioAssay AID651820", "about": "(National Center for Advancing Translational Sciences (NCATS), 2012)", "note": "The campaign covered roughly 340,000 compounds. About 12,000 (3.5%) were called active. A call without a number means that no potency is given here. Not shown: some 18% with an inconclusive outcome. Calls follow the shape of the dose curve; as a rule, active = well fitted inhibition curve with a large enough effect; inconclusive = small, poorly fitted or top-dose-only effect, or another doubt; inactive = no such curve, though single readings can be large or run the other way. Only a selection was taken, and actives are over-represented in it overall. Potency is read from the fitted curve at half-maximal effect.", "data": [{"test": "qHTS Assay for Inhibitors of Hepatitis C Virus (HCV)", "conditions": "Huh7.5.1 HCVcc-Cre infection, luciferase reporter, 44 h; series mostly up to 41.8 µM", "procedure,_shortened": "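Infectious HCV cell culture screen: compound-treated cells (1,000/well, pre-plated 4 h) are infected with HCVcc-Cre at roughly 0.5 moi and grown 44 h. Infection is quantified by luciferase signal after 15 min substrate incubation at room temperature.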", "values": [{"smiles": "Cc1ccc(Nc2c(O)nc[nH]c2=O)cc1C", "Potency": "inactive"}, {"smiles": "Cc1cc(OCC(=O)NC2CCN(C)CC2)ccc1[N+](=O)[O-]", "Potency": "inactive"}, {"smiles": "O=C(O)COc1ccc(/C=N/O)cc1Br", "Potency": "inactive"}, {"smiles": "OC(COc1ccc(F)cc1Cl)CN1CCc2ccccc2C1", "note": "(stereo unspecified)", "Potency": "inactive"}, {"smiles": "O=[N+]([O-])c1ncc(Br)cc1Nc1ccccc1", "Potency": "inactive"}, {"smiles": "CCOC(=O)c1c(NC(=O)CSc2nnc(CN3CCOCC3)n2C)sc2c1CCCC2", "Potency": "22.4 µM (active)"}, {"smiles": "CCn1nc(C(=O)Nc2ccc(N3CCOCC3)cc2)c2ccccc2c1=O", "Potency": "inactive"}, {"smiles": "COc1ccc(OC)c(/C=N/NC(=O)c2ccc[n+](CC(=O)c3ccccc3)c2)c1", "Potency": "inactive"}, {"smiles": "O=C(NCc1cccs1)C1CCN(S(=O)(=O)c2ccc(Cl)cc2)CC1", "Potency": "inactive"}, {"smiles": "CN(C)c1ccc(/C=N\\S(=O)(=O)c2ccccc2)cc1", "Potency": "inactive"}, {"smiles": "COc1ccc(S(=O)(=O)N(C)C[C@H]2Oc3ccc(NS(=O)(=O)c4cccs4)cc3CC(=O)N([C@H](C)CO)C[C@H]2C)cc1", "Potency": "inactive"}, {"smiles": "C=CCc1ccc(OCC(O)CN2CCN(Cc3ccccc3)CC2)c(OC)c1", "note": "(stereo unspecified)", "Potency": "inactive"}, {"smiles": "COc1ccccc1-c1nn(Cc2ccccc2)cc1C(=O)N1CCN(c2ncccn2)CC1", "Potency": "inactive"}, {"smiles": "CC(C)Oc1ccc(S(=O)(=O)N2CCOCC2)cc1NC(=O)C1CSC2(C)CCC(=O)N12", "note": "(stereo unspecified)", "Potency": "inactive"}, {"smiles": "CC(C)c1ccc(C=NNc2ccc([N+](=O)[O-])cn2)cc1", "Potency": "inactive"}, {"smiles": "O=C(COC(=O)c1cccc(Cl)c1)NC1CCCCCCC1", "Potency": "inactive"}, {"smiles": "CCN(CC)CCNc1nc(-c2ccc(OC(F)F)cc2)c(C)s1", "Potency": "17.8 µM (active)"}, {"smiles": "CCCc1cc(=O)[nH]c(SCC(=O)Nc2ccc(S(=O)(=O)N3CCCC3)cc2)n1", "Potency": "inactive"}, {"smiles": "CCCCCCCCNS(=O)(=O)CCNC1CCCCC1", "Potency": "inactive"}, {"smiles": "Cc1cc(=O)[nH]c(SCc2ccc(Cl)cc2)n1", "Potency": "inactive"}, {"smiles": "COc1ccc(C2CC(c3cccs3)=NN2c2ccc(F)cc2)cc1OC", "note": "(stereo unspecified)", "Potency": "inactive"}, {"smiles": "Cc1nn(C)c(Oc2ccc(Cl)cc2)c1C=O", "Potency": "inactive"}, {"smiles": "CC(C)(CNC(=O)c1ccc(Cl)c(S(=O)(=O)N2CCc3ccccc3C2)c1)N1CCOCC1", "Potency": "7.08 µM (active)"}, {"smiles": "O=C(NCCCN1CCOCC1)c1cc(-c2ccc(Cl)cc2)on1", "Potency": "11.2 µM (active)"}, {"smiles": "COc1ccc(CCNC(=O)C(=O)NCC2OCCN2S(=O)(=O)c2ccc(OC)c(C)c2)cc1", "note": "(stereo unspecified)", "Potency": "15.8 µM (active)"}, {"smiles": "NS(=O)(=O)c1cccc(NC(=O)CSc2nc3ccccc3n2-c2ccccc2)c1", "Potency": "inactive"}, {"smiles": "O=C(NCc1ccncc1)C1CCCN(S(=O)(=O)c2ccc(Br)cc2)C1", "note": "(stereo unspecified)", "Potency": "inactive"}, {"smiles": "Cc1cc(NC(=O)CN2C(=O)NC(CC(C)C)C2=O)no1", "note": "(stereo unspecified)", "Potency": "inactive"}, {"smiles": "CS(=O)(=O)N(CC(=O)N1CCc2ccccc2C1)c1ccc(Br)cc1", "Potency": "inactive"}, {"smiles": "O=C(CSc1nc2[nH]ncc2c(=O)[nH]1)Nc1ccc(F)cc1", "Potency": "inactive"}, {"smiles": "CCCc1cc(=O)[nH]c(SCC(=O)c2cc(C)n(CCC)c2C)n1", "Potency": "inactive"}, {"smiles": "Cc1ccc(S(=O)(=O)N(Cc2cccc([N+](=O)[O-])c2)C(=O)N2CCN(C)CC2)cc1", "Potency": "inactive"}, {"smiles": "Cc1ccccc1CSCCNC(=O)c1ccc(Cl)c(S(=O)(=O)N2CCOCC2)c1", "Potency": "11.2 µM (active)"}, {"smiles": "Cn1c(CCN2CCCC2)nc2cc(NS(=O)(=O)c3ccccc3)ccc21", "Potency": "inactive"}, {"smiles": "CCOc1ccc(-n2c(O)c(/C=N/c3ccnn3Cc3ccncc3)c3ccccc3c2=O)cc1", "Potency": "inactive"}, {"smiles": "CCOc1ccc(-c2nnc3ccc(SC)nn23)cc1", "Potency": "inactive"}, {"smiles": "N#Cc1ccc(CN2CCN(CC(=O)Nc3ccccc3C(=O)NC3CC3)CC2)cc1", "Potency": "inactive"}, {"smiles": "CCOC(=O)CSc1nnc(-c2ccco2)n1C", "Potency": "inactive"}, {"smiles": "O=C1NC(Cc2ccc(O)cc2)c2nc3ccc(Cl)cc3c(=O)n2-c2ccccc21", "note": "(stereo unspecified)", "Potency": "inactive"}, {"smiles": "COc1ccc(CCN2CC(C(=O)OCC(=O)NCc3ccccc3Cl)CC2=O)cc1OC", "note": "(stereo unspecified)", "Potency": "inactive"}, {"smiles": "CCOc1ccc2oc(C(=O)N(CC)CC(=O)Nc3ccc(NC(C)=O)cc3)c(C)c2c1", "Potency": "inactive"}, {"smiles": "COc1ccccc1CCNC(=O)C(=O)NCCC1CCCCN1S(=O)(=O)c1cccs1", "note": "(stereo unspecified)", "Potency": "35.5 µM (active)"}, {"smiles": "COc1ccc2[nH]c3c(=O)n(Cc4ccco4)cnc3c2c1", "Potency": "inactive"}, {"smiles": "COc1ccc(C(=O)NC2CC(C)(C)Cc3c2cnn3-c2ccccc2C)o1", "note": "(stereo unspecified)", "Potency": "inactive"}, {"smiles": "COc1cccc(C(=O)Nc2ccc(N3CCN(C(=O)c4ccco4)CC3)cc2)c1", "Potency": "inactive"}, {"smiles": "CC(=O)N1CCCc2cc(S(=O)(=O)N3CCCC(C(=O)NCc4ccc(Cl)cc4)C3)ccc21", "note": "(stereo unspecified)", "Potency": "14.1 µM (active)"}, {"smiles": "CSCCC(NS(=O)(=O)c1ccc(C)cc1)C(=O)N(C)CC(=O)Nc1ccccc1Br", "note": "(stereo unspecified)", "Potency": "inactive"}, {"smiles": "COc1ccccc1CNC(=O)CCCN1C(=O)NC2(CCCC2)C1=O", "Potency": "inactive"}, {"smiles": "O=C(COC(=O)c1ccc(F)cc1)Nc1ccc2c(c1)OCO2", "Potency": "inactive"}, {"smiles": "COCC(=O)N1CCc2ccc(NC(=O)c3ccccc3Cl)cc2C1", "Potency": "inactive"}, {"smiles": "CC1CCN(C(=O)CCc2nnc3ccc(NCc4ccco4)nn23)CC1", "Potency": "inactive"}, {"smiles": "Cc1ccc(S(=O)(=O)N2CCN(C(=O)c3cc(S(=O)(=O)N4CCOCC4)ccc3F)CC2)cc1", "Potency": "inactive"}, {"smiles": "CC/C(=N\\NC(=S)NC(C)C)c1ccc(OC(F)F)cc1", "Potency": "10 µM (active)"}, {"smiles": "CC(=O)NCC(=O)NC1CCCc2c1cnn2-c1ccccc1F", "note": "(stereo unspecified)", "Potency": "inactive"}, {"smiles": "CN(C)CCCN(C(=O)c1ccc(S(=O)(=O)N2CCCCCC2)cc1)c1nc2cc3c(cc2s1)OCCO3", "Potency": "inactive"}, {"smiles": "O=C(CSc1ncn[nH]1)Nc1ccc(Br)cc1Br", "Potency": "inactive"}, {"smiles": "COc1ccc(-c2ccc3c(c2)C2CC3CCN2CCC#N)cc1", "note": "(stereo unspecified)", "activity change, negative = inhibition": "-2.86% [at 8.37 µM] (inactive)"}, {"smiles": "COc1cccc(Oc2ccc(N)cc2)c1", "Potency": "inactive"}, {"smiles": "COc1ccc(C(=O)Nc2ccc(N3CCC(C)CC3)cc2)cc1Br", "Potency": "inactive"}, {"smiles": "CCOC(=O)c1c(C)[nH]c2c1-c1ccccc1C(=O)C2=O", "Potency": "2.51 µM (active)"}, {"smiles": "CC(=O)c1cccc(-c2ccc(CN3C(CC(C)C)C(=O)N(Cc4cn(CC5CCCCC5)nn4)CCS3(=O)=O)cc2)c1", "note": "(stereo unspecified)", "activity change, negative = inhibition": "-21% [at 8.37 µM] (inactive)"}, {"smiles": "CN(c1ccccc1)S(=O)(=O)c1cc(C(=O)N2CCN(c3ncccn3)CC2)ccc1Cl", "Potency": "inactive"}, {"smiles": "CC(C)Sc1nc(N)nc2c1ncn2C1OC(CO)C(O)C1O", "note": "(stereo unspecified)", "Potency": "inactive"}, {"smiles": "CCOc1ccc(NC(=O)COc2ccc(C(=O)NC3CCCc4ccccc43)cc2OC)cc1", "note": "(stereo unspecified)", "Potency": "inactive"}, {"smiles": "CNS(=O)(=O)c1cccc(C(=O)NC2CCCc3ccccc32)c1", "note": "(stereo unspecified)", "Potency": "inactive"}, {"smiles": "C[C@]12CC[C@H](O)CC1=CCC1C2CC[C@@]2(C)C1CC[C@@H]2NC(=O)CCC(=O)O", "note": "(stereo partly specified)", "Potency": "inactive"}, {"smiles": "CS(=O)(=O)N1CCN(c2ccc(C(=O)NC3C4CC5CC(C4)CC3C5)cc2[N+](=O)[O-])CC1", "note": "(stereo unspecified)", "Potency": "11.2 µM (active)"}, {"smiles": "CC1(C)Cc2c(cnn2-c2cccc(F)c2)C(NC(=O)c2cc[n+]([O-])cc2)C1", "note": "(stereo unspecified)", "Potency": "inactive"}, {"smiles": "COc1ccc(-c2c(C)cc3oc(=O)cc(-c4ccccc4)c3c2C)cc1OC", "Potency": "11.2 µM (active)"}, {"smiles": "CCN(CC)S(=O)(=O)c1ccc(CNC(=O)CN2C(=O)NC3(CCc4ccccc43)C2=O)cc1", "note": "(stereo unspecified)", "Potency": "inactive"}, {"smiles": "COc1ccc(NC(=O)/C(N=Nc2cccc(S(=O)(=O)Nc3ccc(SC(F)F)cc3)c2)=C(\\C)O)cc1", "Potency": "inactive"}, {"smiles": "COc1ccc(-n2nnnc2SCc2nc(N)nc(N3CCOCC3)n2)cc1", "Potency": "inactive"}, {"smiles": "O=C(NOCc1ccccc1)c1cccc([N+](=O)[O-])c1", "Potency": "inactive"}, {"smiles": "O=C(NCCS(=O)(=O)N1CCN(c2ccc(F)cc2)CC1)c1ccc2c(c1)OCO2", "Potency": "inactive"}, {"smiles": "Cc1nnc(N/N=C/c2ccccn2)[nH]c1=O", "Potency": "3.55 µM (active)"}, {"smiles": "CCOC(=O)c1c(-c2ccccc2)oc2ccc(OC(=O)N(C)C)cc12", "Potency": "10 µM (active)"}, {"smiles": "COc1cccc(N2CCN(C(=O)C3CCCN(S(=O)(=O)c4cnc[nH]4)C3)CC2)c1", "note": "(stereo unspecified)", "Potency": "inactive"}, {"smiles": "COc1ccc(OCC(O)CN(C)C(=O)C(C)Oc2ccccc2)cc1", "note": "(stereo unspecified)", "Potency": "inactive"}, {"smiles": "CC(C)(C)OC(=O)NCCCCCNC(=O)c1[nH]cnc1C(=O)Nc1nccs1", "Potency": "inactive"}, {"smiles": "CCOc1ccc(C(O)Cn2c(=N)n(CCN3CCCCC3)c3ccccc32)cc1", "note": "(stereo unspecified)", "Potency": "10 µM (active)"}, {"smiles": "CC1CCCCC1NC(=O)NC(=O)COC(=O)C1=NN(c2ccccc2)C(=O)CC1", "note": "(stereo unspecified)", "Potency": "inactive"}, {"smiles": "CCN1C(=O)[C@H]2[C@@H](c3ccc(C)cc3)N3C(=O)N(c4cccc(Br)c4)C(=O)[C@@]3(CC)[C@H]2C1=O", "Potency": "inactive"}, {"smiles": "COc1ccc(C(=O)NCC2CCCN2S(=O)(=O)c2cccs2)cc1OC", "note": "(stereo unspecified)", "Potency": "inactive"}, {"smiles": "CC(C)N(Cc1ccccc1)C(=S)Nc1ccc(OC(F)F)cc1", "Potency": "inactive"}, {"smiles": "COc1ccccc1Oc1nc(-c2cccnc2)nc2ccccc12", "Potency": "inactive"}, {"smiles": "CC1CCCCC1NCC(=O)Nc1ccccc1C(=O)Nc1ccccc1", "note": "(stereo unspecified)", "Potency": "0.891 µM (active)"}, {"smiles": "Cc1cccc(C(=O)OCC(=O)NC(C)C2CC3CCC2C3)c1O", "note": "(stereo unspecified)", "Potency": "inactive"}, {"smiles": "CCn1c(SCC(=O)NCC2CCCO2)nc2cc(S(=O)(=O)N3CCCCC3)ccc21", "note": "(stereo unspecified)", "Potency": "inactive"}, {"smiles": "COc1c(C)cc(C(=O)C2CCCN(S(=O)(=O)c3c(C)noc3C)C2)cc1C", "note": "(stereo unspecified)", "Potency": "10 µM (active)"}, {"smiles": "O=C(c1ccc(Cl)cc1)c1ccc(OCC(O)CN2CCCCC2)cc1", "note": "(stereo unspecified)", "Potency": "14.1 µM (active)"}, {"smiles": "O=C(Nc1ccc(N2CCN(C(=O)c3cccs3)CC2)cc1)c1cccnc1Cl", "Potency": "inactive"}, {"smiles": "Cc1cccc(OCC(=O)OCC(=O)Nc2ccc(Cl)cn2)c1", "Potency": "inactive"}, {"smiles": "C[C@]12c3[nH]c4ccc(Cl)cc4c3CCN1C(=O)[C@@H](CC(=O)NCCCn1ccnc1)C[C@@H]2C(=O)N1CCOCC1", "Potency": "inactive"}, {"smiles": "CCC(=O)N1c2ccc(S(=O)(=O)NCc3ccco3)cc2CC1C", "note": "(stereo unspecified)", "Potency": "inactive"}, {"smiles": "CCCC(=O)N1CCN(c2nnc(-c3ccc(C)cc3)c3ccccc23)CC1", "Potency": "12.6 µM (active)"}, {"smiles": "O=C(Nc1cccc(Cl)c1)C1CCCN(c2cnccn2)C1", "note": "(stereo unspecified)", "Potency": "inactive"}]}]}
